A selection: hits, their analogues and other compounds. The true share with any hit is near 1.2%.
FAS TE block: FAS thioesterase domain inhibitors, primary screen, biochemical, fluorescence intensity, uHTS; inhibition, % at 15 µM; AID 602261, 2012; Fatty acid synthase (Homo sapiens), P49327; recombinant FAS-TE, OMFH fluorogenic substrate, fluorescence endpoint; actives 0.67% (n = 360,000);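 active means compounds whose normalised, plate-corrected inhibition of enzyme fluorescence in the single-dose primary screen is 50% or more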;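 further: 0% = DMSO with enzyme and 100% = substrate without enzyme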
p97 ATPase inh: inhibitors of human p97 ATPase, primary screen, biochemical. actives 0.42% (n = 220,000). Transitional endoplasmic reticulum ATPase (Homo sapiens), P55072. inhibition, % at 8 µM. recombinant p97 ATPase, Kinase-Glo ATP luminescence, 3 h; in the data active means inhibition above about 15%;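 further: 0% = DMSO vehicle and 100% = wells lacking enzyme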
Redox H2O2 prof: compounds producing H2O2 with reducing agent – biochemical, NIH compound library profiling, artefact control for MLSCN library redox annotation, primary screen. DTT-dependent redox cycling H2O2, phenol red/HRP absorbance; 100% = 100 µM peroxide control, 0% = buffer. activation, % at 10 µM. actives 0.03% (n = 200,000);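 active means activation of at least 50% relative to the plate's high and low controls in the primary single-dose screen; inactive means activation below 50%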;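 further: compound incubated with DTT at 0.8 mM final as the reducing agent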
PKD1 inh: inhibitors of human PKD1 kinase, biochemical, fluorescence polarization | Serine/threonine-protein kinase D1 (Homo sapiens), Q15139 | actives 0.056% (n = 200,000) | PKD1 kinase fluorescence polarization assay | AID 797, 2007 | inhibition, % (test concentration not listed); in the data active means inhibition above about 50%
Target sequence (Q15139 whole entry, looked up): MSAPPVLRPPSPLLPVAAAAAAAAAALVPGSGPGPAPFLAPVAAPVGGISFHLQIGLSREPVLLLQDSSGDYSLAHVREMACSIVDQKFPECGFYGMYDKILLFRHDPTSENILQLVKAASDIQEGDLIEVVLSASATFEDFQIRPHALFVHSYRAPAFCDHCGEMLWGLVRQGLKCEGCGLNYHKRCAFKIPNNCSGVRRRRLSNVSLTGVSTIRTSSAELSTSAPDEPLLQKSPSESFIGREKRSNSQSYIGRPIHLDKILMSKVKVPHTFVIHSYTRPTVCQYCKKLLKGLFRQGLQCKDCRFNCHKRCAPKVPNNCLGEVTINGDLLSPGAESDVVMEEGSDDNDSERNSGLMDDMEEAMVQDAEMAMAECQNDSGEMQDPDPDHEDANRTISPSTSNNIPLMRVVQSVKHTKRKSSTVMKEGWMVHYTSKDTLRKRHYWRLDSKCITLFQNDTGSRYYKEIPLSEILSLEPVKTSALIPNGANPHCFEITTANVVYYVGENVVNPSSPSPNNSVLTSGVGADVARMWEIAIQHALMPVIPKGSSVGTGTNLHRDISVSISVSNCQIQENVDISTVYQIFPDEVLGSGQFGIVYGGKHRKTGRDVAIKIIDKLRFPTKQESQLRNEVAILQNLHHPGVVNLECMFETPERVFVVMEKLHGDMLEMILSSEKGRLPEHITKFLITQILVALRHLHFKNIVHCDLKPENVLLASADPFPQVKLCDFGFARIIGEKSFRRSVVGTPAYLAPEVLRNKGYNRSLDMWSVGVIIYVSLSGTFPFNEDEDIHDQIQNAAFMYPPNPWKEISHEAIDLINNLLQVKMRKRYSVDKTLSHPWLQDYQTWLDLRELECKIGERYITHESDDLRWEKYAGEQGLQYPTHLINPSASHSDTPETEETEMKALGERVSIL
SUMO HTRF inh: inhibitors of in vitro SUMOylation cascade, primary screen, biochemical, HTRF, uHTS. HTRF SUMOylation assay, SAE1/SAE2 + UBC9. actives 0.36% (n = 290,000). SUMO-conjugating enzyme UBC9 (Homo sapiens), P63279. AID 2006, 2009. inhibition, % at 35 µM; in the data active means inhibition above about 50%, passing the limit was not always enough
Furin inh: human furin inhibitors, primary screen, biochemical, fluorescence intensity; actives 0.061% (n = 220,000); purified furin, fluorogenic substrate cleavage; inhibition, % at 20 µM or 30 µM; P09958; in the data active means inhibition above about 25%
* hit, by the source's call; · = not tested or not shown.

SMILES	FAS TE block	p97 ATPase inh	Redox H2O2 prof	PKD1 inh	SUMO HTRF inh	Furin inh
Cc1c(CC(=O)N2CCN(C(=O)C3COc4ccccc4O3)CC2)c(=O)oc2c(C)c(O)ccc12 (configuration not stated)	-4	·	·	·	50*	·
COc1ccc2c(c1)-c1nc(/N=C/c3c(O)ccc4ccccc34)sc1CC2	-4	6	0	-9	57*	-12
Cc1ccc(NC(=O)Cn2c(=O)oc3cc(S(=O)(=O)N4CCC(C)CC4)ccc32)cc1C	-6	-9	-2	-8	50*	-16
CCN(CC(=O)NCc1ccc(F)cc1)C(=O)CN1CCN(c2cc(Cl)ccc2C)CC1	6	·	·	·	8	·
CCCCCCCC(=O)Nc1ccc(C(=O)N/N=C/c2cccc([N+](=O)[O-])c2)cc1	2	3	2	2	50*	-13
CC(C)C[C@H]1CN([C@@H](Cc2ccc(O)cc2)CN2CCC[C@H]2CN2C(=O)C(=O)NC[C@@H]2Cc2ccc(O)cc2)C(=O)C(=O)N1CCc1ccccc1	-9	·	·	·	·	·
CCOC(=O)N1CCN(C(=O)c2cccn3c(=O)c4cc(Cl)ccc4nc23)CC1	-2	0	-8	8	58*	-23
N=c1c(S(=O)(=O)c2ccccc2)cc2c(=O)n3ccccc3nc2n1Cc1ccco1	9	11	1	5	50*	-25
Cc1nc(SCc2ccc(O)c([N+](=O)[O-])c2)n[nH]1	-4	-2	-1	-12	15	31*
CCCC1NC(=O)c2cc3ccccc3cc2-n2c1nc1ccc(C)cc1c2=O (configuration not stated)	27	·	·	·	·	·
CN(CCCC(=O)N1CCCC(C(N)=O)C1)S(=O)(=O)c1ccc(F)cc1 (configuration not stated)	-5	·	·	·	-9	·
Cc1[nH]n(-c2ccccc2)c(=O)c1C(c1ccc(O)c([N+](=O)[O-])c1)c1c(C)[nH]n(-c2ccccc2)c1=O	-4	15*	-4	-2	·	-11
CC[C@@]1(c2ccccc2OC)C(=O)N(C(=O)OC)N1C(=O)OC	-6	·	·	·	1	·
CN(C)C=Nc1ccc2nn(-c3ccccc3)nc2c1	-7	-3	-1	0	60*	-38
CCOc1cc2c(C#N)c(N3CCNCC3)nc(N)c2c(N)n1	-8	4	-1	-2	87*	-32
O=C1CC(c2ccccc2)CC(=O)C1=CN1CCCC1 (configuration not stated)	-7	-6	·	·	-2	33*
O=C(NNC1=Nc2cccc3cccc1c23)c1ccc(Br)cc1	-11	3	0	50*	27	-21
CS(=O)(=O)c1ccc(Cl)c(C(=O)Nc2ccc3nc(N4CCOCC4)sc3c2)c1	-1	·	·	·	·	·
O=C(Oc1ccc(Br)cc1C(=S)N1CCCCC1)c1cc([N+](=O)[O-])cc([N+](=O)[O-])c1	53*	4	-2	2	-9	-14
O=[N+]([O-])c1ccc2nc(CCCc3nc4ccc([N+](=O)[O-])cc4[nH]3)[nH]c2c1	18	5	0	8	69*	-11
COCc1cc(=O)n2[nH]c(-c3ccco3)cc2n1	-5	6	·	·	21	-9
CCc1cccc2c(C(=O)CCl)c[nH]c12	-2	18*	0	1	8	-23
c1ccc2c(c1)ncn2-c1cncnc1	-8	·	·	·	·	·
COc1ccccc1/C=C1/SC(=O)N(CCC(=O)Nc2ccc(S(=O)(=O)Nc3nccs3)cc2)C1=O	-2	0	0	-8	59*	-12
O=C(Nc1ccc(NC(=O)c2ccc(Cl)c(S(=O)(=O)N3CCOCC3)c2)cc1)c1ccccc1	-12	·	·	·	12	·
SMILES	FAS TE block	p97 ATPase inh	Redox H2O2 prof	PKD1 inh	SUMO HTRF inh	Furin inh
O=C1[C@H]2[C@@H](c3ccc(Cl)cc3)N3C(=O)N(c4cccc(F)c4)C(=O)[C@@]3(Cc3ccc(Cl)cc3)[C@H]2C(=O)N1C1CCCCC1	96*	·	·	·	-9	·
O=C(Nc1nc(-c2ccc(S(=O)(=O)N3CCCC3)cc2)cs1)c1cccs1	52*	-3	2	5	-38	-20
CCOC(=O)C1CCCN(C(=O)c2cc3ccc(OC)cc3[nH]2)C1 (configuration not stated)	-3	·	·	·	17	·
C=CCn1c(SCC(=O)NCCc2ccccc2)nnc1C1CC1	-8	·	·	·	·	·
Oc1ccc(Nc2nc(-c3ccc(O)cc3)cs2)cc1	4	15*	1	-2	-12	-8
OC[C@@H]1CN(Cc2ccc(-c3ccccc3)cc2)C[C@H](n2cnc3c(NC4CCC4)ncnc32)O1	8	·	·	·	·	·
CCN1CCS/C1=C\C=C\C1=[N+](CC)CCS1	-6	5	-2	-7	-9	43*
O=C(Nc1ccccc1)c1ccc(N2CCN(c3ccccc3)CC2)c(S(=O)(=O)N2CCOCC2)c1	56*	2	0	-4	-10	-20
CCCCCCCc1nc2sc3c(c2c(=O)n1N)CC(C)(C)OC3	-2	2	·	·	8	-8
CCCCNc1nc(N)ncc1[N+](=O)[O-]	-6	15*	·	·	2	-6
Cc1cc(C(=O)OCC(=O)NCc2cccs2)ccc1[N+](=O)[O-]	24	·	·	·	·	·
Oc1ccccc1C=NNC(=S)NC1CC2C=CC1C2 (configuration not stated)	7	·	·	·	·	·
CCOC(=O)C1CCN(c2nc(C)cc(C)c2C#N)CC1	18	-3	-1	-5	1	-20
COc1ccc(S(=O)(=O)N2CCCCC2c2cc(C(=O)Nc3ccc(OC)cc3C)no2)cc1 (configuration not stated)	12	·	·	·	·	·
CCc1ccccc1N(C)S(=O)(=O)c1ccc(-c2cc(C)no2)s1	29	·	·	·	-7	·
O=C(N/N=C/c1ccc(Cl)c([N+](=O)[O-])c1)c1cc(-c2ccc3c4c(cccc24)CC3)n[nH]1	10	2	·	·	51*	-24
Cc1nc(SCc2ccc(O)c([N+](=O)[O-])c2)c([N+](=O)[O-])[nH]1	-6	7	·	·	14	17
O=C(Oc1ccc[nH]c1=O)c1ccccc1	-5	·	·	·	·	·
COc1cc2c(cc1OC)C(SC)=NC1(CCCC1)C2	32	1	0	5	20	-20
CCOC(=O)c1cc(=O)n2nc(-c3ccccc3F)nc2s1	-6	16*	0	12	0	-15
N#Cc1ccc(Oc2nc(C#N)cc(-c3ccccc3)n2)cc1	44	2	0	-7	6	-4
NC(=NCc1ccccc1)NN=Cc1ccnc2ccccc12	1	·	·	·	·	·

Screens deposited in PubChem by several laboratories.
